LmPK inhibitor: inhibitors of Leishmania mexicana pyruvate kinase. Q27686. purified LmPK, Kinase-Glo ATP luminescence, 1 h. Potency, µM (titrated, usually from 57.5 µM), usual class: inhibitors. hit rate 0.37% among 290,000
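Purified LmPK (0.1 nM) converted ADP (0.1 mM) to ATP with PEP (0.5 mM) in imidazole buffer pH 7.2 with KCl and MgCl2, 1 h at room temperature. ATP was read by Kinase-Glo luminescence; data normalized to uninhibited and no-enzyme controls.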
Giardia FBPA inh: inhibitors of Giardia lamblia fructose-1,6-bisphosphate aldolase; purified Giardia FBPA; hit rate 0.71% among 290,000; AID 2451; Potency, µM (doses to about 59.6 µM), usual class: inhibitors; A8B2U2; note: nearly all actives have a fitted effect of over 55% in size
Target sequence (A8B2U2 whole entry, looked up): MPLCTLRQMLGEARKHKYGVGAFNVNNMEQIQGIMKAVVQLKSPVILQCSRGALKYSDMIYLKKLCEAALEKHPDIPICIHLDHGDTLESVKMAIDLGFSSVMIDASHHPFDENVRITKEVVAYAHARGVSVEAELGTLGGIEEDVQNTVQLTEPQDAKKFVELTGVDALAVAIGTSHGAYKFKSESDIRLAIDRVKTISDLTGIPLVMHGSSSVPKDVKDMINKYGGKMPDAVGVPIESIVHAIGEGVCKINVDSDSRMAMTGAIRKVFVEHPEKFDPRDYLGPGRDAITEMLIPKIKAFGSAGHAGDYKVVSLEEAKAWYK
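40 nM FBPA preincubated 10 min at RT with compound (up to 57.5 uM final), then substrate plus GAPDH/TPI/NAD/arsenate coupling and diaphorase/resazurin added. Fluorescence read after 20 min at RT, 525/598 nm.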
Shiga toxin inh: inhibitors of Shiga toxin in Vero cells | AID 2315 | hit rate 9.2% among 290,000 | inhibition, % at 38.7 µM | Vero cells, Shiga toxin protein synthesis inhibition reporter; in the data active = inhibition mostly above about 28%, no sharp cut-off; inactive = mostly below about 43%
NS1 function inh: influenza NS1 inhibition. Potency, µM (top dose mostly 46.1 µM). hit rate 0.4% among 270,000; calls by dose curve; note: actives are rising curves; nearly all actives have a fitted effect of over 50% in size
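S. cerevisiae expressing influenza A NS1, grown in glucose, washed, then diluted 1:100 into pH 6.0 -URA galactose medium with 23 nl compound. Growth recovery read as OD600; NS1-free strain serves as control.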
Cycloheximide cs: counter-screen for Shiga toxin inhibitors: cycloheximide protein synthesis inhibition. cell reporter, cycloheximide protein synthesis inhibition counterscreen. max response, %. hit rate 12% among 300,000. AID 2314; in the data active = max response mostly above about 13%, no sharp cut-off; inactive = mostly below about 14%; note: read at 38.3 µM for the half of the compounds with a filed dose
Each line names hits and unclear results; the compound was inactive in the other large screens. Shown are actives, neighbours in structure and some others; about 14% of the full set was active somewhere. Unless noted, calls come from the whole dose curve; as a rule, active = well fitted curve in the direction sought with a large enough effect; inconclusive = small, poorly fitted or top-dose-only effect, or another doubt; inactive = no such curve, though single readings can be large; an effect the other way counts as inactive or inconclusive.

CN(C)C=NC(=O)c1[nH]c2ccc(Cl)cc2c1-c1ccccc1	none
CC(Oc1ccc2c3c(c(=O)oc2c1)CCCC3)C(=O)NCC(O)c1ccccc1 (centres undefined)	none
Cc1cc2ncn(C(=O)N3CCCCCC3)c2cc1C	Shiga toxin inh active, Cycloheximide cs 19
CNC(=S)NNC(=O)c1cn(C)nc1C	Giardia FBPA inh inconclusive (no result: NS1 function inh)
CCSC1(SCC)N=C(N)C2(C#N)C(c3ccccc3)NC3=C(CCC3)C12C#N (centres undefined)	none
O=C(O)c1ccccc1C(=O)c1ccc(-c2ccccc2)cc1	Shiga toxin inh 92, Cycloheximide cs 44
COc1cccc(Cn2cc(-c3cccc(C(F)(F)F)c3)nn2)c1	none
CC(=O)Nc1nnc(SCc2ccccc2F)s1	Shiga toxin inh 44, Cycloheximide cs 24
N#Cc1cnc(N)c(Br)c1	none (no result: NS1 function inh)
Oc1ccc(/C=N/NC(=S)NCC2CCCO2)cc1 (centres undefined)	none
CCCCOc1ccccc1NC(=O)C=C(C)C	none
Cc1cc(NC(=O)/C=C/c2ccccc2Cl)no1	Shiga toxin inh 67.3, Cycloheximide cs 23.0
CC(C)C(=O)Nc1cccc(-c2csc(-c3ccccc3)n2)c1	Shiga toxin inh 33.5, Cycloheximide cs 32.3
C/C=C(\C)c1nnc(NC(=O)c2ccco2)s1	Shiga toxin inh 56, Cycloheximide cs 15
Cc1nc(-c2ccc(C(=O)Nc3cccc(Br)c3)cc2)cs1	LmPK inhibitor inconclusive, Shiga toxin inh 56.1, Cycloheximide cs 33.3
CCNc1ncc2nc(-c3cccs3)c(=O)n(-c3ccccc3)c2n1	none (no result: LmPK inhibitor, Shiga toxin inh, NS1 function inh, Cycloheximide cs)
C/C(=N\NC(=O)c1cccc(N/N=C(\C)c2ccco2)c1)c1ccco1	Shiga toxin inh 90, Cycloheximide cs 29 (no result: NS1 function inh)
N#C/C(=C(/O)c1cccs1)c1nc2ccccc2[nH]1	none
CCNc1ncc2nc(-c3ccc(Cl)cc3)c(=O)n(C)c2n1	none (no result: LmPK inhibitor, Shiga toxin inh, NS1 function inh, Cycloheximide cs)
Cc1ccc(-n2cc(-c3ccccc3)[nH]c2=O)cc1F	Shiga toxin inh 115, Cycloheximide cs 46
CCOc1ccc(N2CC(C(=O)Nc3cccc(S(=O)(=O)NC4=NCCC4)c3)CC2=O)cc1 (centres undefined)	none
CC1Oc2ccccc2N(CC(=O)Nc2ccc3c(c2)OCO3)C1=O (centres undefined)	none
Nc1nc2nccc(-c3ccc(Cl)cc3)n2n1	Giardia FBPA inh inconclusive, Shiga toxin inh 41.7, Cycloheximide cs 43.8
Cn1nccc1NC(=O)Nc1cccc([N+](=O)[O-])c1	none
COc1cc(C#N)ccc1OCC(=O)Nc1cccc(S(=O)(=O)N2CCCC2)c1	none (no result: NS1 function inh)
Nc1ncccc1OCc1ccc(Cl)c(Cl)c1	LmPK inhibitor inconclusive, Shiga toxin inh 56, Cycloheximide cs 47
C=CCn1c(SCC(=O)Nc2ccc(N3CCOCC3)cc2)nnc1-c1ccncc1	none
CN(C)CCCc1cc(C(=O)Nc2ccc(-c3ccncc3)cc2)ccc1O	none (no result: LmPK inhibitor, Shiga toxin inh, NS1 function inh, Cycloheximide cs)
CC(=O)c1ccc(Nc2nc(=O)c3cccnc3s2)cc1	Shiga toxin inh 70.0, Cycloheximide cs 39.2
CC(C)c1ccc(C2C3=C(CC(c4ccco4)CC3=O)Nc3nc(C(F)(F)F)nn32)cc1 (centres undefined)	none (no result: LmPK inhibitor, Giardia FBPA inh, NS1 function inh)
CSc1ccccc1C(=O)Nc1cc(C)ccc1C	none
O=C(Nc1cccc(-c2cn3cccnc3n2)c1)c1cccs1	none
NC(=O)COC(=O)C1CSC2(c3ccc(F)cc3)CCC(=O)N12 (centres undefined)	none
CC(/C=C/c1ccc(C)o1)=C\C(=O)O	none
c1ccc(CNc2ncnc3ccc(-c4ccc5c(c4)OCO5)cc23)cc1	none (no result: LmPK inhibitor, Shiga toxin inh, NS1 function inh, Cycloheximide cs)
C/C(CC(=O)Nc1ccc2c(c1)OCCO2)=N\NC(=O)c1ccccc1Cl	Cycloheximide cs 20
Cn1cc(CNC(=O)c2cc(COc3ccc4c(c3)CCCC4)on2)cn1	Cycloheximide cs 23
CC1(C(=O)N/N=C/c2ccccc2)CC1(Cl)Cl (centres undefined)	Cycloheximide cs 25.6 (no result: Shiga toxin inh)
Fc1cccc(Cn2ccc(-c3ccc4c(c3)OCO4)n2)c1	Shiga toxin inh 99, Cycloheximide cs 57
CN(C)c1ccc(C(=O)NCC2CCCO2)cc1 (centres undefined)	Shiga toxin inh 64, Cycloheximide cs 43
Cc1nc(C(=O)NNC(=O)Nc2ccccc2)cs1	Cycloheximide cs 12.6
COc1ccc(OCC(=O)N/N=C(\C)CC(=O)Nc2ccc(NC(C)=O)cc2)cc1	none
Nc1nn(-c2cccc(F)n2)cc1-c1ccccc1	Shiga toxin inh 107, Cycloheximide cs 40
COc1ccc(N=Cc2nc(-c3ccccc3)oc2OC(=O)c2ccccc2)cc1	Shiga toxin inh 66.7, Cycloheximide cs 59.3
O=C(O)CC(CC(=O)Nc1ccc2ccccc2n1)c1ccccc1 (centres undefined)	none
O=C(NCc1ccccc1)C(c1ccccc1)N(C(=O)c1csnn1)c1ccccc1 (centres undefined)	none
CC1CN(C(=O)c2cccc(COc3ccccc3Cl)c2)CC(C)O1 (centres undefined)	Shiga toxin inh 135.3, Cycloheximide cs 40.3
CNC(=O)Cn1ncc2c(C)n(Cc3ccc(C)cc3)c(C)c2c1=O	none
CN(C)c1cccc(C(=O)OCc2cc(=O)oc3cc(O)ccc23)c1	Cycloheximide cs 16
CCOc1cc(C(=O)O/N=C(\N)c2ccccn2)cc(OCC)c1OCC	Shiga toxin inh 54, Cycloheximide cs 53
CC(=O)c1ccc(NC(=O)c2ccc3snnc3c2)cc1	Shiga toxin inh 65, Cycloheximide cs 50
O=C(Nc1ccc(-c2cccc(F)c2)cc1)C1CCCN(Cc2ccccn2)C1 (centres undefined)	none
Cc1ccc(OCC(=O)N/N=C\c2ccc(-c3cccc(C(=O)O)c3)o2)c(C)c1	Giardia FBPA inh inconclusive, Shiga toxin inh 177, Cycloheximide cs 74
CC(=O)Nc1cccc(/C(C)=N/NC(=O)c2cccs2)c1	Shiga toxin inh 45.8, Cycloheximide cs 56.5
O=c1oc2cc(O)ccc2cc1-c1ccccc1	Shiga toxin inh 54, Cycloheximide cs 38
CC(C)c1ccc(OCC(=O)N2CCN(c3ccccn3)CC2)c(Br)c1	none
COc1ccccc1/C=N/NC(=O)CO	none (no result: NS1 function inh)
Cc1ccc(NC(=O)c2cc(-c3cc(Cl)ccc3O)n[nH]2)cc1C	none
O=C(O)c1ccccc1C(=O)NCCc1c(C(=O)O)[nH]c2ccc(Cl)cc12	none
CC(=NC1CCCC1)c1c(C)[nH]n(-c2nc3ccccc3s2)c1=O	Shiga toxin inh 75.2, Cycloheximide cs 40.4
COc1ccc(CNc2ccnc(-c3cccc(NS(C)(=O)=O)c3)n2)c(OC)c1	none (no result: LmPK inhibitor, Shiga toxin inh, NS1 function inh, Cycloheximide cs)
COCCn1c(=O)c(-c2cccs2)nc2cnc(N3CCNCC3)nc21	none (no result: LmPK inhibitor, Shiga toxin inh, NS1 function inh, Cycloheximide cs)
CN(C)/C=C1\C(=O)Nc2ccccc21	none
COc1ccc(CC(=O)N2CCN(c3ccccn3)CC2)cc1OC	none
CC(=O)OC1CC(OC(C)=O)[C@]2(C)C(CC(OC(C)=O)[C@@]3(C)C4=CC(=O)OC(c5ccoc5)[C@]4(C)CCC32)C1(C)C (some centres undefined)	none (no result: LmPK inhibitor, Shiga toxin inh, NS1 function inh, Cycloheximide cs)
CC(C)CC1NC(=O)N(CC(=O)c2ccc3c(c2)OCCO3)C1=O (centres undefined)	Shiga toxin inh 135, Cycloheximide cs 34
Cc1nn(-c2ccccn2)c2nc(-c3cccs3)cc(C(=O)NCc3ccco3)c12	Cycloheximide cs 19
CC1CCN(c2ccc(C(F)(F)F)cc2N)CC1	Cycloheximide cs 17 (no result: NS1 function inh)
CCN(CC)c1ccc2cc(/C(N)=N/NC(=O)c3cccs3)c(=O)oc2c1	NS1 function inh inconclusive
CCn1c(C)nc2cc(C(=O)NNC(=S)Nc3ccc(F)cc3)ccc21	Shiga toxin inh 57.5, Cycloheximide cs 31.1
O=C(O)C12CC3(C(=O)O)CC(C(=O)O)(CC(C(=O)O)(C1)C3=O)C2=O	none (no result: LmPK inhibitor, Giardia FBPA inh, Shiga toxin inh, Cycloheximide cs)

Screening results (PubChem)
